From PubChem BioAssay (NCI)
This is part of a sample that, as a whole, favours compounds with a hit. Of some 83,000 tested, about 20% had one in any assay.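 Plates (96-well) were seeded with cells, treated with compound at one concentration, and incubated for 48 hours before percent growth was determined.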 A number with no mark means an inactive call. Active and inactive are the calls of the source. How the source made its calls: active means growth percent below 10; inactive means the rest.

Test system: SK-MEL-5 melanoma
Test: NCI-60 one-dose screen, 48 h (100 = growth as untreated, 0 = no growth, -100 = all killed)
Conditions: 10 µM unless noted

**Q.** Which growth does the source give for `Cc1ccc(-c2csc(NC(=O)CN3CCN(c4cc5c(cc4F)c(=O)c(C(=O)O)cn5C4CC4)CC3)n2)cc1` here?
**A.** -26.4% (active)

**Q.** How did the growth turn out when `CCOC(=O)c1c(C)c2c(n1C)CSc1cc(C(=O)c3ccccc3)c(=O)[nH]c1-2` was run?
**A.** 85.8% [100 µM]

**Q.** For `CC(=O)N(N=Nc1ccccc1)c1cccc2ccccc12`, which growth is on record?
**A.** 84.3%

**Q.** How did the growth turn out when `Cc1ccc(-c2nc(/C=C3/C(=O)Nc4ccccc43)c3ccccn23)cc1` was run?
**A.** 82.9%

**Q.** With `CC(C)c1ccc(NC(=O)Nc2ccc(NC(=O)CCCC(=O)NOCc3ccccc3)cc2)cc1` as the compound, how does the growth read?
**A.** 83.8%

**Q.** `C=C(C)[C@@H]1CC[C@]2(C(=O)OC)CC[C@]3(C)[C@H](CC[C@@H]4[C@@]5(C)C/C(=C/NC(N)=S)C(=O)C(C)(C)[C@@H]5CC[C@]43C)[C@@H]12` was tested. Which growth did it give?
**A.** 87.1%

**Q.** How did the growth turn out when `COc1ccc(/C=C2\COc3ccc(O)c(O)c3C2=O)cc1` was run?
**A.** -1.8% (active)

**Q.** With `Clc1ccc(CNc2c3ccccc3nc3ccccc23)cc1` as the compound, how does the growth read?
**A.** 61.2%

**Q.** Which growth does the source give for `O=C(Nc1ncc(Cc2ccc(Cl)c(C(F)(F)F)c2)s1)c1ccc2nnsc2c1` here?
**A.** 38.3%

**Q.** How did the growth turn out when `C/C(=C(/c1ccc(Cl)cc1)c1ccc(OCCN2CCCC2)cc1)c1ccc(Cl)cc1` was run?
**A.** 82.4%

**Q.** With `CC(C)CCNC(=O)Cn1cccc(NC(=O)OCc2ccccc2)c1=O` as the compound, how does the growth read?
**A.** 96.1%

**Q.** For `Cc1nc2sc(C(=O)Nc3ccccc3)c(N)c2cc1C(=O)c1ccccc1`, which growth is on record?
**A.** 31.9%

**Q.** How did the growth turn out when `COC(=O)c1c2c(c(C)[n+]([O-])c1C)C(=O)C(NCc1ccc(Cl)cc1)=CC2=O` was run?
**A.** 29.9%
